In the supplement of paper PMC10849652:
Of roughly 7,900 targets only a part is listed; those with a hit were picked by preference. About 0.6% of all pairs of compound and target were hits. A number with no mark means an inactive call.

Legend:
Test in all cases: log2 fold change, soluble protein after heating vs DMSO (PISA); higher = thermal stabilisation; K562 cells, 10 uM, 30 min; active = over 0.2 and 3.5 SD of the protein, either way, in both replicates (recomputed)
[1] = compound: CC1=C(C=C(C=C1)NC(=O)C2=CC(=CC=C2)C(C)(C)C#N)NC3=CC4=C(C=C3)N=CN(C4=O)C
Summary of the method: (§1)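 K562 cells at 2×10^6 cells/mL were given 10 μM compound for 30 min. Aliquots then went through 3 min of heating across 48°C-58°C, were pooled, and were extracted in PBS with 0.5% NP-40 at 4°C, and the supernatant after 21,000xg for 90 min was quantified by TMTpro 16plex LC-MS/MS with channel sums equalised. Thermal stability relative to control samples, from duplicates, is given as log2 fold change.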

[2] = compound: CC1=C(C=C(C=C1)NC(=O)C2=CC(=CC=C2)N(C)C)NC(=O)C3=CC=C(C=C3)O
Summary of the method: as §1

[3] = compound: CC1=CC=C(C=C1)SC2=C3C=C(SC3=CN=C2)C(=O)N
Summary of the method: as §1

[4] = compound: CC1=NC(=CC=C1)C2=C(N=C(N2)C(C)(C)C)C3=CC4=NC=CN=C4C=C3
Summary of the method: as §1

Nexturastat A = compound: CCCCN(Cc1ccc(C(=O)NO)cc1)C(=O)Nc1ccccc1 [Nexturastat A]
Summary of the method: as §1

vemurafenib = compound: CCCS(=O)(=O)Nc1ccc(F)c(C(=O)c2c[nH]c3ncc(-c4ccc(Cl)cc4)cc23)c1F [vemurafenib]
Summary of the method: as §1

[5] = compound: CCCS(=O)(=O)Nc1ccc(F)c(C(=O)c2c[nH]c3ncc(Cl)cc23)c1F
Summary of the method: as §1

[6] = compound: CCCc1cc(C)[nH]c(=O)c1CNC(=O)c1cc(-c2ccnc(N3CCN(C)CC3)c2)cc2c1cnn2C(C)C
Summary of the method: as §1

givinostat = compound: CCN(CC)Cc1ccc2cc(COC(=O)Nc3ccc(C(=O)NO)cc3)ccc2c1 [givinostat]
Summary of the method: as §1

barasertib = compound: CCN(CCCOc1ccc2c(Nc3cc(CC(=O)Nc4cccc(F)c4)[nH]n3)ncnc2c1)CCOP(=O)(O)O [barasertib]
Summary of the method: as §1

[7] = compound: CC[C@@H]1C(=O)N(C)c2cnc(Nc3ccc(C(=O)NC4CCN(C)CC4)cc3OC)nc2N1C1CCCC1
Summary of the method: as §1

volasertib = compound: CC[C@@H]1C(=O)N(C)c2cnc(Nc3ccc(C(=O)N[C@H]4CC[C@H](N5CCN(CC6CC6)CC5)CC4)cc3OC)nc2N1C(C)C [volasertib]
Summary of the method: as §1

[8] = compound: CC[C@H](C)N1C=C(C2=C(C=C(C=C21)C3=CN=C(C=C3)N4CCNCC4)C(=O)NCC5=C(C=C(NC5=O)C)C)C
Summary of the method: as §1

epoxomicin = compound: CC[C@H](C)[C@@H](C(=O)N[C@@H]([C@@H](C)O)C(=O)N[C@@H](CC(C)C)C(=O)[C@]1(CO1)C)NC(=O)[C@H]([C@@H](C)CC)N(C)C(=O)C [epoxomicin]
Summary of the method: as §1

[9] = compound: CCn1c(C(=O)N(C2CC2)C2CC2)cc2c3c(ncn3C)c(Nc3cc(C)n(C)n3)nc21
Summary of the method: as §1

[10] = compound: CCn1cc(-c2ccnc3[nH]c(-c4cccc(CN(C)C)c4)cc23)c(-c2ccc(NC(=O)N(C)C)cc2)n1
Summary of the method: as §1

[11] = compound: CN(C)CC(=O)Nc1ccc2[nH]c(=O)c3ccccc3c2c1
Summary of the method: as §1

rosiglitazone = compound: CN(CCOC1=CC=C(C=C1)C[C@H]2C(=O)NC(=O)S2)C3=CC=CC=N3 (racemic) [rosiglitazone]
Summary of the method: as §1

[12] = compound: CN1C2=C(C3=C1C(=O)N(N=C3)CC4=CC(=CC=C4)N)SC(=C2)S(=O)C
Summary of the method: as §1

[13] = compound: CN1CCC(CNc2ccc3ncc(-c4cccc(OC(F)(F)F)c4)n3n2)CC1
Summary of the method: as §1

Sequence of UniProt P08174 (P08174 whole entry, looked up): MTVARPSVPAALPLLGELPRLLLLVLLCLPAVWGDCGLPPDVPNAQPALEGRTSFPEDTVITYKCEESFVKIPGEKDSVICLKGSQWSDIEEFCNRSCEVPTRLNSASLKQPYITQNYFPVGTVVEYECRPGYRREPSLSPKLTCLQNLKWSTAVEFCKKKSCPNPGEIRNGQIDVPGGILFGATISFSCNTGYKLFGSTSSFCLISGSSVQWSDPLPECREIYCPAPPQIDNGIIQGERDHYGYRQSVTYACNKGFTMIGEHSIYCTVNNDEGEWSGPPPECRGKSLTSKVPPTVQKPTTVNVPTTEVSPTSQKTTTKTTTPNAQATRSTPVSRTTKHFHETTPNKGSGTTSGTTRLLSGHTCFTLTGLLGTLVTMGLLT
Sequence of UniProt Q00534 (Q00534 whole entry, looked up): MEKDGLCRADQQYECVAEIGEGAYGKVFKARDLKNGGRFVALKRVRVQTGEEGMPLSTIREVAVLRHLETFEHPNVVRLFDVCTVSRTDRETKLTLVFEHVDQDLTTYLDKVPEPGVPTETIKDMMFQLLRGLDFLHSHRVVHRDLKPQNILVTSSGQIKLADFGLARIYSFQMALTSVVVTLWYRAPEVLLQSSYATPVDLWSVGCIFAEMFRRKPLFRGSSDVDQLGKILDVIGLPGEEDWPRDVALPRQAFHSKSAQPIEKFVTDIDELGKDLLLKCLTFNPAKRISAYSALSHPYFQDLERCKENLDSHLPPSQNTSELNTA
Sequence of UniProt Q9NZN8 (Q9NZN8 whole entry, looked up): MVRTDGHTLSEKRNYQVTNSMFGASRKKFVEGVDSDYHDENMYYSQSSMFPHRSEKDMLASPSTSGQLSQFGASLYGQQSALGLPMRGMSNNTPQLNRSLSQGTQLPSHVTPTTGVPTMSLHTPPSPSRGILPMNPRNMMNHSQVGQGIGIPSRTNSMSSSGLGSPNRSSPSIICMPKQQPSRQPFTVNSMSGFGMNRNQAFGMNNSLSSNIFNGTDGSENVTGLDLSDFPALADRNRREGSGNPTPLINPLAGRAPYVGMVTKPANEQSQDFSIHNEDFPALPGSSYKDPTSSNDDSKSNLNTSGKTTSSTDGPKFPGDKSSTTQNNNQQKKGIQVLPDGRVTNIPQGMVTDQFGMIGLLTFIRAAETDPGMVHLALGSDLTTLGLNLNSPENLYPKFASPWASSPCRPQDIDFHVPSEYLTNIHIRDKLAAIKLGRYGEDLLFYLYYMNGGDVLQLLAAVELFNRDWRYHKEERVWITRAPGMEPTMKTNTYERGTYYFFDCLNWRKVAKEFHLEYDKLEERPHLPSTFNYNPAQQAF
Sequence of UniProt Q00536 (Q00536 whole entry, looked up): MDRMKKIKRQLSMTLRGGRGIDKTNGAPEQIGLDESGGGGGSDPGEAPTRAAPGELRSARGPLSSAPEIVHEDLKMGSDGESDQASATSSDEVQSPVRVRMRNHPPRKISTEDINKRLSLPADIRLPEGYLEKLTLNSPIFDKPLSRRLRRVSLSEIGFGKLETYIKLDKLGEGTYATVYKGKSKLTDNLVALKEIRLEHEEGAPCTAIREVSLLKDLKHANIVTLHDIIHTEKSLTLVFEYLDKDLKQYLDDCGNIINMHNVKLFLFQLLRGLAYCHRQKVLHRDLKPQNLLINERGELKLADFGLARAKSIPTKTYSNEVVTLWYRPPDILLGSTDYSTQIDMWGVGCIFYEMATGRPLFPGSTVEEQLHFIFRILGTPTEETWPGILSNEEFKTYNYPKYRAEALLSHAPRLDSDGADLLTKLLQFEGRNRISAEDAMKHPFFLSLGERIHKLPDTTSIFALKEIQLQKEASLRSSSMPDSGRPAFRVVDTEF
Sequence of UniProt P48509 (P48509 whole entry, looked up): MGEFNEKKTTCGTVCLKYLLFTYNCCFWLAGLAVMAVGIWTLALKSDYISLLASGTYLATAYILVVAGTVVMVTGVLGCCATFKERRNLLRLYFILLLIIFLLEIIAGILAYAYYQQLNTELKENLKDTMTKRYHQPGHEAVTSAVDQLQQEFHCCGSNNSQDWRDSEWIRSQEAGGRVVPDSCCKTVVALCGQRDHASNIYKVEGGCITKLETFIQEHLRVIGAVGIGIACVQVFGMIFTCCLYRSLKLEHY
Sequence of UniProt Q8N1A6 (Q8N1A6 whole entry, looked up): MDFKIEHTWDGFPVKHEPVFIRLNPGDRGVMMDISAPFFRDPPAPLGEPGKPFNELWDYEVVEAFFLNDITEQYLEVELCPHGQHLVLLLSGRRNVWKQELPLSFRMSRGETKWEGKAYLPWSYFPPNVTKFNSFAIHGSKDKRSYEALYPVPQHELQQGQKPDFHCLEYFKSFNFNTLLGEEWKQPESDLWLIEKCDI
Sequence of UniProt O75794 (O75794 whole entry, looked up): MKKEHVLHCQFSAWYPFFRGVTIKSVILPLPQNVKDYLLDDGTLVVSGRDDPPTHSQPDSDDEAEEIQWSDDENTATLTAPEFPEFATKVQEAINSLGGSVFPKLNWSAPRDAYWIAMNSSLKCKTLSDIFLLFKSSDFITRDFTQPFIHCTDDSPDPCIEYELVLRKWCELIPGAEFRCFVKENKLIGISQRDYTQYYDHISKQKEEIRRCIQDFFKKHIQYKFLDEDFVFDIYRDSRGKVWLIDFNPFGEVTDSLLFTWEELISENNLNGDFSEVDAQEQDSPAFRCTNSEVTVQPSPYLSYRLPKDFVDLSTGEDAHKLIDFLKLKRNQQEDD
Sequence of UniProt O75976 (O75976 whole entry, looked up): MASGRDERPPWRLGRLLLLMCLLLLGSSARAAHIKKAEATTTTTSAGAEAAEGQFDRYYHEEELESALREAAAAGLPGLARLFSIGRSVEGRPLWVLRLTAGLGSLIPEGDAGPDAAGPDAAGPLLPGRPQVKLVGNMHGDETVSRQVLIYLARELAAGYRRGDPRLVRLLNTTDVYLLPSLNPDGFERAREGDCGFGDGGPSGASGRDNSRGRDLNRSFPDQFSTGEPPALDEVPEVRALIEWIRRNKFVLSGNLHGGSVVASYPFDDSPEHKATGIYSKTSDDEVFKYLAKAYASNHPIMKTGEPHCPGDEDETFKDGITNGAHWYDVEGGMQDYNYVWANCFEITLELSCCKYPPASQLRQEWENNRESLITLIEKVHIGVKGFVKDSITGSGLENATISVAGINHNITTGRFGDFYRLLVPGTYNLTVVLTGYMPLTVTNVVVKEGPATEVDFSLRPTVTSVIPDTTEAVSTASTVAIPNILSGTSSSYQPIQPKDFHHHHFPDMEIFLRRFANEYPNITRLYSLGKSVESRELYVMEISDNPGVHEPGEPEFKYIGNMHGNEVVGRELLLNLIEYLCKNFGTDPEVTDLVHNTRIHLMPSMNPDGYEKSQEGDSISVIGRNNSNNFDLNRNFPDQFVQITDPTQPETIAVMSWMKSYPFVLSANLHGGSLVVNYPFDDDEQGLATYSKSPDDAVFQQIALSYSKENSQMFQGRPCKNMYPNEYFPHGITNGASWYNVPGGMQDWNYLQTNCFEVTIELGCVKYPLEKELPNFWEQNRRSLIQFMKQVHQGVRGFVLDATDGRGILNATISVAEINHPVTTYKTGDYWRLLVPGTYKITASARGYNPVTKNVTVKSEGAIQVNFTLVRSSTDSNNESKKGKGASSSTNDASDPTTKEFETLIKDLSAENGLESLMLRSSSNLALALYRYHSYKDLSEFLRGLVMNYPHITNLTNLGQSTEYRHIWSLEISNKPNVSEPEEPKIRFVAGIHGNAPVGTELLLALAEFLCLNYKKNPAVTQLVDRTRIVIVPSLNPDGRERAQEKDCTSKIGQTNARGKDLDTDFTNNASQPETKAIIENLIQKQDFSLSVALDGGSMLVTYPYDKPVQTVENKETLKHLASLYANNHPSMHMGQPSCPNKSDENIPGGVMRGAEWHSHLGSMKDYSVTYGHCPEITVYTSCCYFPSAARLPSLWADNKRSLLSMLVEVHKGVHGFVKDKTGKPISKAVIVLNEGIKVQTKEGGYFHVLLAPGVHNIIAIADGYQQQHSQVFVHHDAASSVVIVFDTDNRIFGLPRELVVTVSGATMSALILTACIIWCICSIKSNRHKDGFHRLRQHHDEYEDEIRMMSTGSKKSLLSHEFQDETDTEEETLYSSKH
Sequence of UniProt P86791 (P86791 whole entry, looked up): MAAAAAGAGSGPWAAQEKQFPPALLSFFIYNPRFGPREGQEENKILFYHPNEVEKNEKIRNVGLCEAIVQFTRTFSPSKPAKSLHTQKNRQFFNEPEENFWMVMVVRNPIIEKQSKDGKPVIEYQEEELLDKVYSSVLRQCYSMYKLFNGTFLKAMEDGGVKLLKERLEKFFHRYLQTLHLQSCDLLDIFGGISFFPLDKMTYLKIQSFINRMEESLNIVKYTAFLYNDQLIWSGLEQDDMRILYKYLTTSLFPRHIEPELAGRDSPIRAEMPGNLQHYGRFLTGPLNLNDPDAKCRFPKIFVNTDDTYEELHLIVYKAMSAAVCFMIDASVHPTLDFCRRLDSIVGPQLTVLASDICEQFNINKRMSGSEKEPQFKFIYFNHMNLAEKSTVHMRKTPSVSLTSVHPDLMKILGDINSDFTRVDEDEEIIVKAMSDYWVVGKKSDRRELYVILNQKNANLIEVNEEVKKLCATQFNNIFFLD
Sequence of UniProt Q6NZI2 (Q6NZI2 whole entry, looked up): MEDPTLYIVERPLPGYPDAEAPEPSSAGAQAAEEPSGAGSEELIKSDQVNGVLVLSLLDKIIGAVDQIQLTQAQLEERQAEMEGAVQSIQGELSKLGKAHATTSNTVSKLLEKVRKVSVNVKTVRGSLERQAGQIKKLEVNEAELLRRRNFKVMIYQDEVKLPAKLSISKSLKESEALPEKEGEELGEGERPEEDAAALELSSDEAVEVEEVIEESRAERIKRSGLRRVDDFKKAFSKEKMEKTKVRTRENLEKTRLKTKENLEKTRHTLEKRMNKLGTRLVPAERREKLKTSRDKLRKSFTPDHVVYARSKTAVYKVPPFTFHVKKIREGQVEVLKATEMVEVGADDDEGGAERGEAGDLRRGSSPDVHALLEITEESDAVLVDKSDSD
Sequence of UniProt P41208 (P41208 whole entry, looked up): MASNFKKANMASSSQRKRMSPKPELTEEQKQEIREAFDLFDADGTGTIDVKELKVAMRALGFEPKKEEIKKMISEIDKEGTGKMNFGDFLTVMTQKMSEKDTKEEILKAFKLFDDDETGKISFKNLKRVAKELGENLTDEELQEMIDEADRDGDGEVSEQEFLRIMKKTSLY

Row | Target | log2 fold change [1] | log2 fold change [2] | log2 fold change [3] | log2 fold change [4] | log2 fold change (Nexturastat A) | log2 fold change (vemurafenib) | log2 fold change [5] | log2 fold change [6] | log2 fold change (givinostat) | log2 fold change (barasertib) | log2 fold change [7] | log2 fold change (volasertib) | log2 fold change [8] | log2 fold change (epoxomicin) | log2 fold change [9] | log2 fold change [10] | log2 fold change [11] | log2 fold change (rosiglitazone) | log2 fold change [12] | log2 fold change [13]
1 | CSNK2B (UniProt P67870) | -0.019 | 0.021 | -0.032 | 0.066 | -0.021 | 0.026 | 0.016 | -0.034 | -0.03 | -0.008 | -0.029 | 0.009 | 0.043 | 0.019 | 0.001 | -0.051 | 0.027 | 0.034 | -0.048 | -0.176
2 | CNOT2 (UniProt Q9NZN8) | -0.075 | 0.136 | -0.027 | 0.008 | 0.017 | -0.03 | 0.006 | -0.018 | 0.059 | 0.01 | -0.035 | -0.168 | 0.021 | -0.034 | -0.05 | 0.085 | 0.015 | 0.007 | 0.062 | -0.027
3 | COQ7 (UniProt Q99807) | 0.028 | 0.086 | 0.02 | 0.018 | -0.068 | -0.002 | -0.061 | -0.034 | -0.091 | 0.023 | -0.035 | -0.009 | -0.01 | 0.013 | -0.005 | -0.041 | -0.047 | 0.038 | 0.023 | -0.05
4 | CDK6 (UniProt Q00534) | -0.037 | 0.01 | 0.044 | 0 | 0.032 | 0.002 | -0.024 | -0.027 | -0.019 | -0.018 | -0.027 | -0.03 | 0.007 | 0.088 | 0.043 | 0.014 | 0.007 | 0.011 | 0.062 | -0.1
5 | CDC123 (UniProt O75794) | -0.033 | 0.006 | 0.043 | 0.048 | 0.013 | 0.011 | 0.02 | 0.038 | -0.01 | 0.028 | 0.06 | -0.002 | 0.07 | 0.137 | -0.012 | -0.021 | 0.015 | 0.034 | -0.009 | -0.1
6 | C4orf33 (UniProt Q8N1A6) | -0.101 | 0.04 | 0.049 | -0.049 | 0.018 | -0.01 | -0.082 | 0.07 | 0.055 | 0.03 | 0.044 | 0.066 | 0.007 | -0.084 | -0.034 | -0.062 | -0.007 | 0.155 | 0.009 | -0.027
7 | CAD (UniProt P27708) | -0.047 | -0.009 | 0.027 | 0.012 | 0 | -0.041 | -0.018 | -0.078 | 0.008 | 0.002 | 0.006 | 0.009 | 0.019 | 0.034 | -0.169 | -0.08 | 0.022 | 0.032 | -0.028 | -0.458 (active)
8 | CDK16 isoform 2 (UniProt Q00536) | 0.003 | -0.017 | 0.028 | 0.021 | -0.052 | -0.072 | 0.027 | -0.101 | -0.043 | -0.023 | -0.049 | -0.316 | -0.014 | 0.02 | -0.113 | 0.001 | 0.041 | 0.061 | -0.074 | 0.135
9 | CD151 (UniProt P48509) | -0.125 | -0.057 | -0.002 | 0.027 | -0.159 | -0.103 | 0 | -0.21 | 0.018 | -0.052 | 0.277 (active) | 0.157 | -0.068 | 0.041 | -0.011 | -0.058 | 0 | 0.017 | -0.095 | 0.248
10 | CETN2 (UniProt P41208) | -0.015 | -0.016 | -0.146 | -0.071 | -0.188 | -0.008 | -0.335 (active) | -0.034 | -0.034 | -0.013 | 0.149 | 0.159 | -0.006 | -0.074 | 0.074 | 0.065 | -0.058 | -0.01 | -0.018 | 0.037
11 | CCNK isoform 4 (UniProt O75909) | 0 | 0.032 | -0.032 | -0.011 | 0.024 | -0.088 | 0 | 0.038 | 0.014 | -0.063 | 0.099 | 0.045 | -0.018 | -0.254 | 0.025 | 0.129 | -0.051 | -0.038 | 0.105 | 0.032
12 | CD55 isoform 7 (UniProt P08174) | 0.037 | -0.006 | 0.021 | 0.049 | 0.072 | -0.031 | -0.053 | 0.088 | 0 | -0.057 | 0.172 | 0.096 | -0.031 | 0.086 | 0.02 | -0.006 | -0.042 | -0.078 | -0.005 | 0.228 (active)
13 | CPD (UniProt O75976) | -0.017 | 0 | -0.01 | -0.016 | -0.001 | -0.017 | -0.021 | -0.062 | 0.016 | 0.011 | -0.152 | -0.33 | -0.017 | 0.025 | 0.036 | -0.044 | -0.024 | 0.002 | 0.029 | -0.399 (active)
14 | CAVIN1 (UniProt Q6NZI2) | 0.024 | -0.066 | -0.051 | -0.027 | 0.186 | -0.068 | -0.047 | 0.073 | 0.041 | -0.058 | 0.072 | 0.182 | -0.007 | -0.125 | 0.013 | 0.085 | -0.06 | -0.037 | 0.124 | -0.074
15 | C4A (UniProt P0C0L4) | -0.154 | 0.19 | 0.111 | 0.215 | -0.008 | 0.148 | -0.02 | -0.287 | 0.001 | 0.021 | -0.147 | -0.216 | -0.048 | -0.316 | -0.079 | 0.197 | 0 | 0.154 | 0.223 | -0.32
16 | CCZ1 (UniProt P86791) | -0.005 | -0.029 | 0.014 | 0.035 | 0.009 | 0.024 | 0.011 | -0.029 | 0.028 | -0.011 | -0.199 | -0.113 | -0.005 | 0.013 | -0.011 | 0.028 | -0.002 | 0.025 | -0.002 | -0.256 (active)
